13 compounds from PubChem BioAssay (NCATS) can be followed below.

Results filed as inconclusive are left out. The source made the active and inactive calls. Calls follow the shape of the dose curve; as a rule, active = well fitted cell-killing curve with a large enough effect; inconclusive = small, poorly fitted or top-dose-only effect, or effect the other way; inactive = no such curve, though single readings can be large or run the other way.
Potency is read from the fitted curve at half-maximal effect.

A short description of this experiment: Quantitative High-Throughput drug screen in 47 multiple myeloma cell lines against the NCATS MIPE library collection: XG6_PLB cell viability assay (AID 1919865). Also: nearly all actives have a fitted effect of over 40% in size. The following applies: XG6 myeloma viability, CellTiter-Glo ATP luminescence, 48 h; series mostly up to 45.8 µM. Put shortly: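 Viability after 48 h drug exposure was measured as ATP-dependent luminescence. Cells, 500 per well, sat at 37 °C under 5% CO2; DMSO wells set 100%, media-only wells 0%.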
Background: ATP-based viability assays read luminescence as a measure of living cells.
Consider `COc1ccc(-c2cc3c(C)nc(N)nc3n(C3CCC(OCCO)CC3)c2=O)cn1` (stereo not drawn), for which the Potency was 66.2 nM (active). Consider `Cc1ccc(NC(=O)C2(c3ccc4c(c3)OC(F)(F)O4)CC2)nc1-c1cccc(C(=O)O)c1`, for which the Potency is 66.2 nM (active).

Turning to `O=C(O)c1ccc2cc(-c3ccc(O)c(C45CC6CC(CC(C6)C4)C5)c3)ccc2c1`, the Potency was 132 nM (active). As for `CC(NCc1ccc2c(c1)nc(NC(=O)c1ccc(-c3cn[nH]c3)s1)n2CC(C)(C)O)C(C)(C)C` (stereo not drawn), the Potency was 235 nM (active).

Turning to `Cc1cc(N2CCOCC2)cc2[nH]c(-c3c(NC[C@@H](O)c4cccc(Cl)c4)cc[nH]c3=O)nc12`, the Potency is 83.3 nM (active). With `CC1(O)CC(c2nc(-c3ccc4ccc(-c5ccccc5)nc4c3)c3c(N)nccn23)C1` (stereo not drawn) the figure was 5260 nM (active); with `Nc1cc(C(F)(F)F)c(-c2cc(N3CCOCC3)nc(N3CCOCC3)n2)cn1`, 662 nM (active); with `Nc1ncnc2c1c(-c1cnc3[nH]ccc3c1)nn2C1CCCC1`, 526 nM (active). The same measure for `CCOc1ccccc1OCCNC(C)Cc1ccc(OC)c(S(N)(=O)=O)c1` (stereo not drawn): “inactive”. On to `COc1cc2nccc(Oc3ccc(NC(=O)C4(C(=O)Nc5ccc(F)cc5)CC4)cc3)c2cc1OC`, for which the Potency is 743 nM (active). In the case of `CN(C)CC=CC(=O)Nc1cc2c(Nc3ccc(F)c(Cl)c3)ncnc2cc1O[C@H]1CCOC1`, the Potency is 2640 nM (active). Take `Cn1cc(-c2[nH]c3cc(NC(=O)[C@H](N)C4CCCCC4)cc4c3c2C=NNC4=O)cn1`: the Potency was 209 nM (active). Turning to `O=C(C=Cc1cccc(S(=O)(=O)Nc2ccccc2)c1)NO`, the Potency is 4810 nM (active).
